Here are results for 15 sequences from the supplement of paper PMC12645437, “Orthogonal IMiD-Degron Pairs Induce Selective Protein Degradation in Cells” (ACS Chemical Biology, 2025).

This assay addresses T1, CRBN, Q96SW2.
T1 chain: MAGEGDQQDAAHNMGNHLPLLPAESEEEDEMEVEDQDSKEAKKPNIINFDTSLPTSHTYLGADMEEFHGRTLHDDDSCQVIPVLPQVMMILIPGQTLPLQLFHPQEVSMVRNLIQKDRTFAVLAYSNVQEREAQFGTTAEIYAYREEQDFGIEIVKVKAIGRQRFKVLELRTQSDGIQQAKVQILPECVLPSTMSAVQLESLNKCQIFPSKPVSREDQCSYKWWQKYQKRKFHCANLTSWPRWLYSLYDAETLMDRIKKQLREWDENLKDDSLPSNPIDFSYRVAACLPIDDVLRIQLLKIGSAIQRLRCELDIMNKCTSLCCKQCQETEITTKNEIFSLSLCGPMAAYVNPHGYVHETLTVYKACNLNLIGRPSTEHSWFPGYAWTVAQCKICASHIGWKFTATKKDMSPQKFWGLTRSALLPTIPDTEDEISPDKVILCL
Description: log2 fold change of degron read counts, EGFP-low vs EGFP+ sorted cells (limma voom), compound-induced degradation; higher = more compound-induced degradation of the degron-EGFP fusion; degrons are variants of IKZF1/3 zinc finger 2; compound dose not given here. The conditions noted are these: Jurkat, 18 h. The protocol: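 Pooled library of 8380 IKZF3 ZF2 degron mutants (positions 146-167 varied within the IKZF3 130-189 degron; only the varied core is printed, flanks not printed) fused to EGFP with IRES-mCherry, lentivirally expressed in Jurkat cells. mCherry+ cells were treated with one IMiD compound for 18 h (dose not stated) and FACS-sorted into EGFP-low and EGFP+ populations. Degron sequences were counted by NGS, and log2FC (EGFP-low vs EGFP+) was estimated by limma voom over 3 biological replicates.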

[1] abbreviates: compound: compound 19 (5-tert-butyl-thalidomide).
[2] abbreviates: compound: compound 22 (5-morpholino-thalidomide).
[3] abbreviates: compound: compound 33 (diphenyl IMiD analogue).

Over roughly 8,300 sequences, “log2 fold change of degron read counts, EGFP-low vs EGFP+ sorted cells (limma voom), compound-induced degradation” has its median near -1.1; the highest 2% begin near 3.2. Shown is part of a subset that was picked to be rich in the highest values.
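Also: pooled lentiviral library of zinc finger degron-EGFP fusions in mCherry-positive Jurkat cells, FACS-sorted after compound exposure, with degron abundance counted by next-generation sequencing.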

B1: 46F_47D_49D_50I_52G_53A_54T_55F_67L_, Q9UKT9 (peptide)
chain: FDCDICGATFTQKGNLLRHIKL
As to B1, the “log2 fold change of degron read counts” value reads like this: under setting [1], -0.229; under setting [2], -1.86; under setting [3], -1.66; (compound: thalidomide) -1.78.

B2: 46F_47I_49N_50Q_52G_53A_54G_55F_67L_, Q9UKT9 (peptide)
chain: FICNQCGAGFTQKGNLLRHIKL
With B2, the “log2 fold change of degron read counts” value reads like this: under setting [1], -2.57; under setting [2], -1.54; under setting [3], -0.787; (compound: thalidomide) -0.966.

B3: 46F_47Y_49P_50I_52G_53H_54N_55F_67L_, Q9UKT9 (peptide)
chain: FYCPICGHNFTQKGNLLRHIKL
For the sequence B3, the “log2 fold change of degron read counts” value runs as follows: under setting [1], -1.61; under setting [2], -1.84; under setting [3], -0.993; (compound: thalidomide) -1.92.

B4: 46L_47V_49P_50I_52G_53F_54P_55C_67L_, Q9UKT9 (peptide)
chain: LVCPICGFPCTQKGNLLRHIKL
Consider B4, for which the “log2 fold change of degron read counts” value worked out at 0.138 under setting [1], 1.61 under setting [2], 0.747 under setting [3] and 1.9 (compound: thalidomide).

B5: 46L_47L_49P_50I_52G_53F_54S_55C_67L_, Q9UKT9 (peptide)
chain: LLCPICGFSCTQKGNLLRHIKL
As to B5, the “log2 fold change of degron read counts” value under setting [1] was determined as 1.38, the “log2 fold change of degron read counts” value under setting [2] is 0.88, the “log2 fold change of degron read counts” value under setting [3] was 1.79 and the “log2 fold change of degron read counts” value (compound: thalidomide) came out at 2.5.

B6: 46L_47D_49P_50I_52G_53F_54S_55C_67L_, Q9UKT9 (peptide)
chain: LDCPICGFSCTQKGNLLRHIKL
As for B6, the “log2 fold change of degron read counts” value reads like this: under setting [1], 1.61; under setting [2], 0.446; under setting [3], 1.19; (compound: thalidomide) 2.17.

B7: 46L_47G_49P_50I_52G_53F_54E_55C_67L_, Q9UKT9 (peptide)
chain: LGCPICGFECTQKGNLLRHIKL
For the sequence B7, the “log2 fold change of degron read counts” value runs as follows: under setting [1], 1.95; under setting [2], 0.368; under setting [3], 0.47; (compound: thalidomide) 0.369.

B8: 46L_47S_49P_50I_52G_53F_54S_55C_67L_, Q9UKT9 (peptide)
chain: LSCPICGFSCTQKGNLLRHIKL
As for B8, the “log2 fold change of degron read counts” value is 3.04 under setting [1], 3.05 under setting [2], 2.54 under setting [3] and 2.8 (compound: thalidomide).

B9: 46L_47G_49P_50I_52G_53F_54S_55C_67L_, Q9UKT9 (peptide)
chain: LGCPICGFSCTQKGNLLRHIKL
Consider B9, for which the “log2 fold change of degron read counts” value under setting [1] was found to be 3.62, the “log2 fold change of degron read counts” value under setting [2] worked out at 2.62, the “log2 fold change of degron read counts” value under setting [3] stood at 2.12 and the “log2 fold change of degron read counts” value (compound: thalidomide) stood at 1.55.

B10: 46L_47H_49P_50I_52G_53F_54S_55C_67L_, Q9UKT9 (peptide)
chain: LHCPICGFSCTQKGNLLRHIKL
As for B10, the “log2 fold change of degron read counts” value reads like this: under setting [1], 3.33; under setting [2], 3.49; under setting [3], 2.83; (compound: thalidomide) 2.54.

B11: 46L_47K_49P_50I_52G_53F_54S_55C_67L_, Q9UKT9 (peptide)
chain: LKCPICGFSCTQKGNLLRHIKL
For B11, the “log2 fold change of degron read counts” value reads like this: under setting [1], 1.33; under setting [2], -0.186; under setting [3], -0.695; (compound: thalidomide) 1.64.

B12: 46L_47A_49P_50I_52G_53F_54S_55C_67L_, Q9UKT9 (peptide)
chain: LACPICGFSCTQKGNLLRHIKL
Take B12: the “log2 fold change of degron read counts” value is, setting by setting: under setting [1], 3.69; under setting [2], 3.18; under setting [3], 2.48; (compound: thalidomide) 2.94.

B13: 46L_47I_49P_50I_52G_53F_54S_55C_67L_, Q9UKT9 (peptide)
chain: LICPICGFSCTQKGNLLRHIKL
B13: the “log2 fold change of degron read counts” value is, setting by setting: under setting [1], 0.996; under setting [2], 3.08; under setting [3], 2.1; (compound: thalidomide) 3.18.

B14: 46L_47E_49P_50I_52G_53F_54S_55C_67L_, Q9UKT9 (peptide)
chain: LECPICGFSCTQKGNLLRHIKL
For the sequence B14, the “log2 fold change of degron read counts” value reads like this: under setting [1], 1.9; under setting [2], 0.453; under setting [3], 2.42; (compound: thalidomide) 3.62.

B15: 46L_47M_49P_50I_52G_53F_54S_55C_67L_, Q9UKT9 (peptide)
chain: LMCPICGFSCTQKGNLLRHIKL
For B15, the “log2 fold change of degron read counts” value under setting [1] was found to be 1.63, the “log2 fold change of degron read counts” value under setting [2] came out at 2.78, the “log2 fold change of degron read counts” value under setting [3] is 2.99 and the “log2 fold change of degron read counts” value (compound: thalidomide) stood at 2.69.
